Assay results reported in PubChem BioAssay AID493085 (Broad Institute, 2011).
The campaign covered roughly 2,400 compounds. About 360 (15%) were called active. Inconclusive results (about 5%) are left out.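 How the source made its calls: active means falling-signal curve with half-maximal concentration at or below ten times the top tested dose; inconclusive means flat fit at 30 to 70% inhibition, or poor fit; inactive means signal rise, flat within 30%, or potency beyond limit.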 These entries were drawn from the full list. Entries with a potency or affinity are not part of this list.

Test: dox-induced RFP signal loss in R4-3T3 cells – cell-based, NIH3T3 R4, HSE-GFP and Tet-On RFP, cherry-pick, set 3, dose response (AID 493085);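 further: cells heat shocked 2 h at 42 °C with doxycycline to induce reporters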
Settings: NIH3T3 R4 HSE-GFP/Tet-RFP reporter, fluorescence, 48 h; series mostly up to 19.5 µM

outcome, inactive:
OC1(c2ccc(Br)cc2)CCN(Cc2cccc(Br)c2)CC1, Cn1ccnc1SCC(=O)N(C1CCCCC1)C1CCCCC1, COc1cc(C(=O)N(C)C2CCCN(Cc3ccccc3F)C2)cc(OC)c1OC (stereo not given), CS(=O)(=O)N(CC(=O)O)c1ccc(C23CC4CC(CC(C4)C2)C3)cc1, O=C(CCC1CCCNC1)c1ccccc1 (stereo not given), CC(=O)c1cnn(-c2c(Cl)cc(Cl)cc2Cl)c1C, CC(C)Oc1ccc(C(=O)O)cc1, NC(=O)c1ccsc1NC(=O)C1CCCCC1, COC(=O)c1cccc(N2C(=O)C3CC=CCC3C2=O)c1 (stereo not given), O=C(N/N=C/c1ccc(F)cc1)c1ccc(OCc2ccccc2)cc1, COc1ccc(C(=O)Nc2ccccc2C(=O)N/N=C/c2ccc(O)c(OC)c2)cc1, O=C(N/N=C/c1cc([N+](=O)[O-])ccc1O)c1ccncc1, CCOc1cc(N2CCOCC2)c(OCC)cc1NC(=O)c1cc(-c2ccco2)nc2ccccc12, COC(=O)[C@H](C)NC(=O)NCCC1=CCCCC1, Cc1ccc(C(=O)/C=C/Nc2ccccn2)cc1, COC(=O)c1nn(-c2cccc(C(F)(F)F)c2)c(=O)cc1Sc1ccccn1, CCCCOc1ccc(C2C(=O)N(C3CCCCC3)CC(=O)N2CC2CCCO2)cc1 (stereo not given), CC(C)(C)N=C1NN=C(c2ccc(Cl)cc2)CS1, CCOC(=O)c1c(C)[nH]c(C2=NNC(=Nc3cccc(Cl)c3)SC2)c1C, CC(C)(C)c1ccccc1NC(=O)NC1CCN(Cc2c(F)cccc2Cl)CC1, COc1ccccc1NC1=C(Cl)C(=O)N(C2CCCCC2)C1=O, CCOC(=O)Cc1csc(NC(=O)c2sc3nc4ccc(CC)cc4cc3c2N)n1, O=C1c2ccccc2C(O)N1c1ccccc1 (stereo not given), Cc1ccnc(N2CCCC(C(=O)NCc3cccs3)C2)n1 (stereo not given), O=C(O)CCn1cc(/C=C2\NC(=S)N(c3ccccc3)C2=O)c(-c2ccc(Br)cc2)n1, Cc1noc(C)c1COc1ccc(C(=O)OCC(=O)Nc2c(C)n(C)n(-c3ccccc3)c2=O)cc1, COc1cccc(CNc2ccc(S(N)(=O)=O)cc2)c1OC, COc1cc(/C=C/c2nc(N)nc(-c3ccccc3O)n2)cc(OC)c1OC, CN=c1scc(-c2ccccc2F)n1/N=C/c1ccc[nH]1, Cc1cc(C)c(NC(=O)CSc2nnc(-c3ccncc3)n2Cc2ccco2)c(Cl)c1, CCOc1ccc(NCc2nnc(SCc3ccccc3Cl)n2-c2ccccc2)cc1, CCc1ccccc1-n1c(SCC(=O)Nc2ccc3c(c2)OCCO3)nc2[nH]ncc2c1=O, CCOC(=O)Cn1c(CN2CCN(c3cccc(Cl)c3)CC2)nc2c1c(=O)[nH]c(=O)n2C, CCCCn1c(=O)n(CC(=O)Nc2c(CC)cccc2CC)c(=O)c2c1nc(CO)n2CCC, Cc1[nH]n(-c2ccccc2)c(=S)c1C=Nc1cccc([N+](=O)[O-])c1, CCOc1ccc(/C(O)=C2/C(=O)C(=O)N(CCCn3ccnc3)C2c2cccs2)cc1Cl (stereo not given), Cc1ccc(S(=O)(=O)N2CCN(C(=O)c3cccc(F)c3)CC2)cc1, O=C(O)c1cc(-c2cccc3ccccc23)nc2ccccc12, Cc1nc(NC(C)c2ccccc2)sc1C(=O)Nc1ccccc1 (stereo not given), CC(C)Sc1nc2sccc2c(=O)n1-c1ccccc1, COc1cccc(C(=O)Nc2ccc(NC(=O)C3CC=CCC3C(=O)O)cc2)c1 (stereo not given), CC(C)CN(CC(C)C)C(=S)NC1CCCCC1, O=[N+]([O-])c1ccc(N2CCN(Cc3ccc4c(c3)OCO4)CC2)nc1, COc1cc(C(=O)Nc2ccccc2NC(=O)c2cc(OC)c(OC)c(OC)c2)cc(OC)c1OC, Cc1c(C(=O)NCc2ccc3c(c2)OCO3)sc2nc(-c3ccccc3)cn12, COc1ccccc1NC(=O)c1ccc([N+](=O)[O-])o1, O=C(NCc1ccc2c(c1)OCO2)c1cc2c(s1)CS(=O)(=O)C2, Cc1cccc(NC(=O)CN2C(=O)N/C(=C/c3cc(C)n(C(C)C)c3C)C2=O)c1, CCn1c(COc2ccc(C)cc2)nnc1SCC(=O)Nc1ccc2c(c1)OCCO2, COc1ccccc1Nc1nc(NCCCN(C)C)nc(N)c1[N+](=O)[O-], CCN(C(=O)Cn1c([N+](=O)[O-])cnc1C)c1ccccc1, CC(C)(C)c1cnnn1-c1ccc(C(=O)CCl)cc1, CC1(C)CC(=O)C2=C(C1)N(c1ccc(F)cc1)C(=O)CC2c1ccccc1 (stereo not given), O=C(COC(=O)c1cnccn1)Nc1ccc(Cl)cn1, Cc1cc(C(=O)COC(=O)C2CC2)c(C)n1-c1ccc(F)cc1, Cc1cc(C(=O)CSc2nnc3ccccn23)c(C)n1-c1ccccc1, COc1ccc(C(=O)CSc2nc(C)cc(=O)[nH]2)cc1C, CC1C=Cc2ccccc2N1C(=O)c1ccccc1 (stereo not given), O=C(OCCN1CCN(c2ncc(C(F)(F)F)cc2Cl)CC1)c1ccc(Cl)cc1, CCN1CCN(c2cc(C)c3cc(NC(=S)N4CCCC(C)C4)ccc3n2)CC1 (stereo not given), COc1cccc(CC2(CO)CCN(S(=O)(=O)c3ccc(OC)cc3OC)CC2)c1, CC(C)CC(C(=O)Nc1cccc(O)c1)N1C(=O)c2ccccc2C1=O (stereo not given), COCCN(C(=O)COC(=O)/C=C/c1ccc(C(F)(F)F)cc1)c1c(N)n(Cc2ccccc2)c(=O)[nH]c1=O, Cc1ccccc1OCC(=O)Nc1ccc([N+](=O)[O-])cc1, Cc1ccccc1OCC(=O)OCC(=O)c1ccc(-c2ccccc2)cc1, CN(Cc1ccccc1)C(=O)CCn1c(=O)oc2ccccc21, Cc1ccc(S(=O)(=O)NC(C)(C)CSc2nncn2N)cc1, CC1(C)C=C2C(=NN(c3ccccc3)C(N)=C2C#N)CO1, O=C(CCl)Nc1ccccc1C(=O)c1ccccc1, Fc1ccc(-n2cc(CNCCc3ccccn3)c(-c3ccccc3Cl)n2)cc1
